Records with an inconclusive call do not appear. The source made the active and inactive calls. Calls come from the whole dose curve; as a rule, active = well fitted curve in the direction sought with a large enough effect; inconclusive = small, poorly fitted or top-dose-only effect, or another doubt; inactive = no such curve, though single readings can be large; an effect the other way counts as inactive or inconclusive.
Assays:
[1] = qHTS of pediatric cancer cell lines to identify multiple opportunities for drug repurposing: Primary screen for BT-12 cells (AID 1347101); note: nearly all actives have a fitted effect of over 25% in size
In short: (§1)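 Cells (500-1,000/well) rested 5 h, then received compounds for 48 h; metabolically active cells were measured by CellTiter-Glo luminescence. Final concentrations spanned up to 46 µM (MIPE, 11-point) or 0.59 nM-46 µM (NPC, 8-point) in primary screens, 11-point in follow-ups.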

[2] = qHTS of pediatric cancer cell lines to identify multiple opportunities for drug repurposing: Primary screen for Rh18 cells (AID 1347102); note: nearly all actives have a fitted effect of over 65% in size
In short: (§2)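 Viability after 48 h compound treatment at 37C, 500-1,000 cells/well, read as ATP luminescence with CellTiter-Glo. Primary screens used 11-point (MIPE, 0.78 nM-46 µM) or 8-point (NPC, 0.59 nM-46 µM) final concentrations; follow-up screens used 11-point dilutions.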

[3] = qHTS of pediatric cancer cell lines to identify multiple opportunities for drug repurposing: Primary screen for OHS-50 cells (AID 1347103); note: nearly all actives have a fitted effect of over 40% in size
In short: as §1

[4] = qHTS of pediatric cancer cell lines to identify multiple opportunities for drug repurposing: Primary screen for RD cells (AID 1347104); note: nearly all actives have a fitted effect of over 55% in size
In short: (§3)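 Primary screen of approved and investigational compounds on cells in growth media at 37 degrees C, 5% CO2. MIPE set at 11-point and NPC set at 8-point dilutions; viability scored by ATP-based luminescence at 48 hours.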

[5] = qHTS of pediatric cancer cell lines to identify multiple opportunities for drug repurposing: Primary screen for MG 63 (6-TG R) cells (AID 1347105); note: nearly all actives have a fitted effect of over 50% in size
In short: as §3

[6] = qHTS of pediatric cancer cell lines to identify multiple opportunities for drug repurposing: Primary screen for control Hh wild type fibroblast cells (AID 1347106); note: nearly all actives have a fitted effect of over 55% in size
In short: as §2

[7] = qHTS of pediatric cancer cell lines to identify multiple opportunities for drug repurposing: Primary screen for Rh30 cells (AID 1347107); note: nearly all actives have a fitted effect of over 75% in size
In short: as §2

[8] = qHTS of pediatric cancer cell lines to identify multiple opportunities for drug repurposing: Primary screen for Rh41 cells (AID 1347108); note: nearly all actives have a fitted effect of over 70% in size
In short: as §3

[9] = qHTS of pediatric cancer cell lines to identify multiple opportunities for drug repurposing: Confirmatory screen for NB1643 cells (AID 1347109); note: nearly all actives have a fitted effect of over 45% in size
In short: as §2

[10] = qHTS of pediatric cancer cell lines to identify multiple opportunities for drug repurposing: Confirmatory screen for SK-N-MC cells (AID 1347111); conditions: SK-N-MC cell viability;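 note: cells exposed to compound for 48 h before the readout; nearly all actives have a fitted effect of over 70% in size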
In short: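 SK-N-MC cells at 500-1,000 cells/well in growth media were pre-incubated 5 h, then exposed to compounds at 11-point dilutions for 48 h at 37 degrees C, 5% CO2. Viability was read as CellTiter-Glo luminescence.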

[11] = qHTS of pediatric cancer cell lines to identify multiple opportunities for drug repurposing: Confirmatory screen for BT-12 cells (AID 1347112); note: nearly all actives have a fitted effect of over 55% in size
In short: as §2

[12] = qHTS of pediatric cancer cell lines to identify multiple opportunities for drug repurposing: Confirmatory screen for LAN-5 cells (AID 1347113); note: nearly all actives have a fitted effect of over 65% in size
In short: as §2

[13] = qHTS of pediatric cancer cell lines to identify multiple opportunities for drug repurposing: Confirmatory screen for DAOY cells (AID 1347114); note: nearly all actives have a fitted effect of over 65% in size
In short: (§4)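 Viability measured as metabolically active cells via CellTiter-Glo luminescence following 48 hours of compound exposure, 11-point dilutions in confirmatory testing. 500-1,000 cells/well plated 5 hours before dosing; controls were DMSO and 2.3 µM bortezomib.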

[14] = qHTS of pediatric cancer cell lines to identify multiple opportunities for drug repurposing: Confirmatory screen for NB-EBc1 cells (AID 1347115); note: nearly all actives have a fitted effect of over 45% in size
In short: as §2

[15] = qHTS of pediatric cancer cell lines to identify multiple opportunities for drug repurposing: Confirmatory screen for SJ-GBM2 cells (AID 1347116); note: nearly all actives have a fitted effect of over 60% in size
In short: as §4

[16] = qHTS of pediatric cancer cell lines to identify multiple opportunities for drug repurposing: Confirmatory screen for BT-37 cells (AID 1347117); conditions: BT-37 pediatric cancer cells, viability; note: nearly all actives have a fitted effect of over 55% in size
In short: as §2

[17] = qHTS of pediatric cancer cell lines to identify multiple opportunities for drug repurposing: Confirmatory screen for TC32 cells (AID 1347118); conditions: TC32 Ewing sarcoma cells viability qHTS; note: nearly all actives have a fitted effect of over 65% in size
In short: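 Luminescent CellTiter-Glo read-out of metabolically active TC32 cells after 48 h compound exposure. Primary: MIPE 11-point, 0.78 nM–46 µM; NPC 8-point, 0.59 nM–46 µM. Confirmatory: 11-point dilutions.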

[18] = qHTS of pediatric cancer cell lines to identify multiple opportunities for drug repurposing: Confirmatory screen for MG 63 (6-TG R) cells (AID 1347119); note: nearly all actives have a fitted effect of over 55% in size
In short: as §2

[19] = qHTS of pediatric cancer cell lines to identify multiple opportunities for drug repurposing: Confirmatory screen for control Hh wild type fibroblast cells (AID 1347121); note: nearly all actives have a fitted effect of over 70% in size
In short: as §2

Measured: Potency
Potency is the fitted concentration of half-maximal effect.

CC(C(=O)O)c1ccc2c(c1)[nH]c1ccc(Cl)cc12 (configuration not stated)
inactive: [1] | [2] | [3] | [4] | [5] | [6] | [7] | [8]

O=C(CCN1CCN(CCO)CC1)N1c2ccccc2Sc2ccc(C(F)(F)F)cc21
inactive: [1] | [2] | [3] | [4] | [5] | [6] | [7] | [8]

c1ccc2sc(SN3CCOCC3)nc2c1
inactive: [1] | [2] | [3] | [4] | [5] | [6] | [7] | [8]

CCCCCCCCCCCCOCCO
inactive: [1] | [2] | [3] | [4] | [5] | [6] | [7] | [8]

C/C(=N\O)c1ccc(OCC(=O)N2CCCCC2)cc1
inactive: [1] | [2] | [3] | [4] | [5] | [6] | [7] | [8]

O=C(O)Cc1ccc2c(c1)C(=O)c1ccccc1CO2
inactive: [1] | [2] | [3] | [4] | [5] | [6] | [7] | [8]

Nc1ccc(C(=O)O)c(O)c1
inactive: [1] | [2] | [3] | [4] | [5] | [6] | [7] | [8]

Cc1ccc2c(n1)Oc1ccc(C(C)C(=O)OCC(=O)N(C)C)cc1C2 (configuration not stated)
inactive: [1] | [2] | [3] | [4] | [5] | [6] | [7] | [8]

NCCO
inactive: [1] | [2] | [3] | [4] | [5] | [6] | [7] | [8]

C=CCCCCCCCCC(=O)O
inactive: [1] | [2] | [3] | [4] | [5] | [6] | [7] | [8]

CN(C)CCn1nnnc1SCC1=C(C(=O)O)N2C(=O)[C@@H](NC(=O)Cc3csc(N)n3)[C@H]2SC1
inactive: [1] | [2] | [3] | [4] | [5] | [6] | [7] | [8]

COc1cc2c3cc1Oc1cc(ccc1O)C[C@@H]1c4c(cc(OC)c(O)c4Oc4ccc(cc4)C[C@@H]3N(C)CC2)CC[N+]1(C)C
inactive: [1] | [2] | [3] | [4] | [5] | [6] | [7] | [8]

CN1CC(=O)N/C1=N/C(=O)Nc1cccc(Cl)c1
inactive: [1] | [2] | [3] | [4] | [5] | [7] | [8]

CCCCCCCC/C=C/C(=O)O
inactive: [1] | [2] | [3] | [4] | [5] | [6] | [7] | [8]

Nc1c(CC(=O)O)cccc1C(=O)c1ccc(Br)cc1
inactive: [1] | [2] | [3] | [4] | [5] | [6] | [7] | [8]

CN(C)c1ccc(C(=C2C=CC(=[N+](C)C)C=C2)c2ccccc2)cc1
active: [1] 174 nM | [2] 75 nM | [3] 34.7 nM | [4] 59.6 nM | [5] 106 nM | [6] 23700 nM | [7] 473 nM | [8] 94.4 nM | [9] 657 nM | [10] 369 nM | [11] 1850 nM | [12] 737 nM | [13] 657 nM | [14] 827 nM | [15] 1310 nM | [16] 657 nM | [17] 261 nM | [18] 208 nM | [19] 737 nM

O=C(O)Cc1ccc(-c2ccccc2)cc1
inactive: [1] | [2] | [3] | [4] | [5] | [6] | [7] | [8]

CC(=O)SCC(CC(=O)c1ccc(C)cc1)C(=O)O (configuration not stated)
inactive: [1] | [2] | [3] | [4] | [5] | [6] | [7] | [8]

CCCCCCCCCCCC(=O)[O][Sn]([CH2]CCC)([CH2]CCC)[O]C(=O)CCCCCCCCCCC
inactive: [1] | [2] | [3] | [4] | [5] | [6] | [7] | [8]
